Test results published in ChEMBL document CHEMBL3988442, “University of Dundee, Small-Polar-MMV Screening Library” (2021).
Out of some 48,000 compounds screened, about 13,000 (27%) showed an effect of 50% or more. The list shows a part of the results.

System: Wolbachia pipientis
Assay: Anti-Wolbachia Cell-Based Screen
Assay type: functional
Parameters: scale not given: in the data most compounds retested in dose-response had high values
Conditions: 5 µM

SMILES	Percent Effect
CCn1ncc2c1C(COCC1CC1)CN(c1ccc(C)nn1)C2.O=C(O)C(F)(F)F.O=C(O)C(F)(F)F (centres undefined)	84.42%
CCOCC1CN(C(=O)c2ccsc2)Cc2nn(C)cc21 (centres undefined)	-7.597%
CCN(C)C[C@@H]1CN(S(=O)(=O)c2cccc(Cl)c2)C[C@@H]1CO	13.86%
O=C(NC[C@H]1OC[C@@H](NC2CCOCC2)[C@@H]1O)c1cccs1	-3.226%
CC(=O)NCCNC(=O)NCCc1c(C)cc(C)cc1C	-0.992%
Cn1cc(C(=O)NCC2CCN(C(=O)NC3CCCCC3)CC2)cn1	90.75%
CN(C)CCNC(=O)c1ccc(OC2CCN(C3CCC3)CC2)c(Cl)c1	-4.706%
Cc1ccc(S(=O)(=O)Nc2cccnc2O)cc1C	0.1699%
COc1ccc(CCN2CCCC(Cn3nc(C)nc3C)C2)cc1 (centres undefined)	9.645%
O=C1CCCc2nccc(-c3ccccc3)c21	-3.137%
COCCN1CCc2ncnc(NC3CC3)c2CC1	94.73%
OC(COCc1ccccc1F)CN1CCc2c(ncn2C2CC2)C1 (centres undefined)	-3.372%
Cc1ccsc1[C@@H]1CCN(C(=O)CCCn2cncn2)C[C@H]1O	10.3%
COc1cc(CN(C)C(=O)NC2CC2)ccc1SC	1.322%
CCOC(=O)CNC(=O)N1CCC(OC)c2ccccc2N(C)C(=O)C1 (centres undefined)	109.7%
O=C(NCCn1ccnc1)c1csc(Br)c1	7.312%
Cc1c(-c2cc(-c3cnn(C)c3C)n(CC(=O)NC3CC3)n2)cnn1C	78.99%
COCCN1CCC12CCN(C(=O)c1ccsc1)CC2.O=C(O)C(F)(F)F	-8.3%
Oc1nc(-c2cnccn2)nc2c1CCN(Cc1ccccn1)C2	89.8%
O=C(c1cccc(F)c1)N(CCCO)S(=O)(=O)c1cccs1	-5.785%
Cc1ccc(CN(c2cc(C)nc3nc(C(F)(F)F)nn23)C2CC2)cc1	24.27%
COCCOc1ccc(NC(=O)C2CCCN(C(N)=O)C2)cn1 (centres undefined)	-6.192%

SMILES	Percent Effect
FC(F)(F)CCc1ccnc(N2CCN(Cc3ccncc3)CC2)n1	-2.758%
Cn1c(CN2CCOC(c3nc(C(C)(C)C)n[nH]3)C2)nnc1C1CC1 (centres undefined)	2.258%
Cc1cnc(-c2nc(-c3cccc(CN4CCOCC4)c3)no2)cn1	4.673%
CC(C)C1CN(Cc2nccn2C(C)C)CCC(=O)N1CC1CC1 (centres undefined)	-13.37%
CCn1ncc2c1C(COC)N(C(=O)c1cccs1)CC2.O=C(O)C(F)(F)F (centres undefined)	114.8%
CN(c1ccncn1)C1CC2(CCN(C(=O)c3ccsc3)C2)C1 (centres undefined)	9.271%
Cc1ccc(C(=O)Nc2ccc(N3CCCC3)cn2)cc1C	-19.47%
CC(C)Oc1cccc(C(=O)C2CCCN(C(=O)c3ccnn3C)C2)c1 (centres undefined)	-5.247%
Cc1ccc(CN2C[C@@H](C(=O)O)[C@H](c3cccnc3)C2)s1	-1.112%
O=C1CCNc2ccccc2CN1Cc1ccco1	99.7%
Cc1ccc(N2CCCN(C(=O)c3cc(CC(C)C)n[nH]3)CC2)nn1	3.453%
COc1ncccc1CNC(=O)C1CC(=O)N(C)C1 (centres undefined)	-5.362%
O=C(NCc1cnn2cccnc12)C1CC(=O)N(Cc2cccnc2)C1 (centres undefined)	-5.518%
O=S1(=O)CCC(n2nc(COc3ccccc3)nc2-c2cnccn2)C1 (centres undefined)	-50.17%
CC(=O)N1CCC1c1cc(NC2CCOCC2)nc(C)n1 (centres undefined)	79.3%
CCOC(=O)[C@]12CCCN(Cc3nccs3)C[C@H]1CN(CC(C)C)C2.O=C(O)C(F)(F)F.O=C(O)C(F)(F)F	11.11%
Cc1cc(N2CCC(O)(CN(C)C(=O)CCN)CC2)c2cnccc2n1	69.28%
COc1ccc2c(c1)CCCN2C(=O)CN1CCOC(CN(C)C)C1 (centres undefined)	3.019%
NS(=O)(=O)c1cc(C(=O)N2CCCCC2)cs1	6.219%
Cc1csc(CNC(=O)NC(C)c2ccc3c(c2)CCC(=O)N3)n1 (centres undefined)	108.8%
CC(CNC(=O)c1cnc[nH]1)Oc1ccc(Cl)cc1 (centres undefined)	110.7%
Cc1noc(C)c1CN(C)Cc1csc(-c2ccccc2F)n1	6.793%

SMILES	Percent Effect
COc1ccc2c(c1)CN(Cc1ccco1)C(=O)CCN2CC(C)(C)O	126.9%
O=C(CN1CC(n2cccn2)C1)NCC1(c2ccccc2)CCC1	14.59%
Cc1ccc(N2CCC3(CCN(Cc4ccccn4)CC3)CC2)nn1	3.728%
CN1CCN(C(=O)c2cc(NC(=O)c3ccccc3)n(C)n2)CC1	103.5%
O=S(=O)(CCCN1CCOC(Cn2cccn2)C1)c1ccccc1 (centres undefined)	7.752%
CCNC(=O)[C@@H]1C[C@H](N)CN1c1cc(CC)nc(N(C)C)n1	116.6%
CCN(Cc1c(F)cccc1Cl)c1cc(C2CCNCC2)nc(C)n1	117.3%
Cc1c(C(N)=O)sc2nc(C(F)(F)F)ccc12	-3.926%
O=C(O)C(F)(F)F.O=C1CC[C@]2(CC[C@@H](NC3CCOCC3)CC2)N1Cc1ccccc1	-21.38%
COc1cc(N2C[C@H]3CN(C(=O)c4cnccn4)C[C@H]3C2)ncn1	6.779%
CN1CCN(c2ncnc3c2c(C(=O)NC2CC2)c2ccccn23)CC1	-8.273%
CN(C)C[C@@H]1CCC[C@@H]2CN(c3ncccn3)C[C@@H]21.O=C(O)C(F)(F)F	2.797%
CC(C)(O)CN1CCN(C(=O)c2ccn(-c3cccc(F)c3)n2)CC1	-183.4%
CN(C)CCN(Cc1cccc(C(F)(F)F)c1)C(=O)c1cc[nH]n1	1.923%
CN1CCCc2cc(-c3cncn3CCNC3CCS(=O)(=O)C3)ccc21.Cl (centres undefined)	82.25%
Cc1ccc2[nH]c(CN(C)c3cc(CCN)nc(C)n3)nc2c1	1.379%
Cc1ccc(OCC(=O)NS(=O)(=O)Cc2ccccc2)cc1	1.419%
COCc1noc(-c2ccc(N(C)Cc3cc(C)no3)nc2)n1	-6.826%
Cc1nc(C(=O)NCc2ccccn2)cc(C2CCCN2)n1 (centres undefined)	186.5%
O=C1CCc2cc(S(=O)(=O)NC(=O)c3ccc4c(c3)OCO4)ccc2N1	-58.45%
